Screening results: PubChem BioAssay, The Scripps Research Institute Molecular Screening Center
Rows were chosen to be rich in hits. Some 3.2% of all compounds tested hit in one or more screens of this group.
MsrA inh: bovine MsrA enzyme inhibitors, primary screen, biochemical, absorbance, HTS; purified bovine MsrA, absorbance read-out; inhibition, % at 15.5 µM; AID 651718, 2012; Methionine sulfoxide reductase A (Bos taurus); hit rate 0.75% among 360,000;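 note: 0% = vehicle wells with enzyme and 100% = reference inhibitor wells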
MsrA act: bovine MsrA enzyme activators, primary screen, biochemical, absorbance, HTS | Methionine sulfoxide reductase A (Bos taurus) | purified bovine MsrA, absorbance read-out | activation, % at 10.6 µM | hit rate 0.3% among 360,000 | AID 602163, 2012; in the data active = activation above about 7.5%;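 note: 0% = vehicle and 100% = reference activator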
sPLA2-III inh: human group III sPLA2 inhibitors, primary screen, biochemical, QFRET, BODIPY PC-A2 liposome substrate; hit rate 0.56% among 370,000; inhibition, % at 12.2 µM; QFRET BODIPY PC-A2 liposome hydrolysis, fluorescence; AID 743126, 2013;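 active = inhibition above mean plus 3 SD of compounds lying within the high and low control bounds, cut at about 19% in these data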;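 note: 0% = median of test compound wells and 100% = no enzyme DMSO wells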
Target sequence (Q9NZ20 whole entry, looked up): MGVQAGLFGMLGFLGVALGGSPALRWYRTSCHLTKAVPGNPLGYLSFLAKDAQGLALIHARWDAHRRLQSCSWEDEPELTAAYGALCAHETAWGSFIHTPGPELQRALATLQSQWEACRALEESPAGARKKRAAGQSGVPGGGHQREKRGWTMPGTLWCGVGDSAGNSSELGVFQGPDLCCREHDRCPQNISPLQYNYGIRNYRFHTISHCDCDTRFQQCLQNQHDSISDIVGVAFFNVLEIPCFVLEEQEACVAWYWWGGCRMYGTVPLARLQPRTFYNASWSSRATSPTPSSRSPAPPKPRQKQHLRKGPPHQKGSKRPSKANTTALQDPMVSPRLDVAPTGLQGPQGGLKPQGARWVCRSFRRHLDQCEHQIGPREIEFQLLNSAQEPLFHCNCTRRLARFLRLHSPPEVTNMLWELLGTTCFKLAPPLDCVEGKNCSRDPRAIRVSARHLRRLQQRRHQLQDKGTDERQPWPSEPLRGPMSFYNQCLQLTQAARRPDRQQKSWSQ
PG9 binder: binders of HIV-1 gp120 antibody PG9, primary screen, biochemical, TR-FRET; inhibition, % at 6.7 µM; hit rate 0.43% among 360,000; HIV-1 gp120 / PG9 antibody interaction; TR-FRET gp120-PG9 antibody binding; AID 624416, 2012; in the data active = inhibition above about 8.5%
rCAG RNA binder: binders of r(CAG) RNA repeats, primary screen, biochemical, fluorescence. r(CAG) RNA repeat, TO-PRO-1 dye displacement fluorescence. inhibition, % at 3 µM. hit rate 1.3% among 370,000. AID 651821, 2012;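 active = inhibition above the plate cutoff, the mean of all test compounds on that plate plus 3 SD, cut at about 35% in these data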;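 note: 0% = DMSO alone and 100% = 100 µM mitoxantrone as full dye displacement; higher means more dye released from RNA so lower well fluorescence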
MsrA inh confirm: bovine MsrA inhibitors, retest, confirmation, biochemical, absorbance, HTS | shares compounds with MsrA inh | inhibition, % at 15.5 µM | hit rate 41% among 2,300 | purified bovine MsrA, absorbance read-out;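 note: coupled to thioredoxin reductase with NADPH and selenocystamine and DMSO as substrate; 0% = vehicle only and 100% = full effect of reference inhibitor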
The depositor's hits bear a star; x = not tested or not shown. Cut-off read from the data, not from the text of the source, unless noted: active = inhibition above about 4.5%; inactive = the rest.

SMILES | MsrA inh | MsrA act | sPLA2-III inh | PG9 binder | rCAG RNA binder | MsrA inh confirm
Cc1c(OC(C(=O)O)c2ccccc2)ccc2c3c(c(=O)oc12)CCC3 (centres undefined) | 1.3 | 0.4 | 8.2 | -0.5 | 7.0 | x
Cc1ccc([C@@H]2CC=C(C(=O)O)CN2S(=O)(=O)c2ccccc2C)cc1 | -1.0 | -1.1 | -0.5 | 0.5 | 22.0 | x
O=C(N/N=C/C(Cl)=C/c1ccccc1)c1cnccn1 | 9.6* | -6.3 | 7.8 | -1.5 | -4.6 | 4.2
Cc1cc(NC(=O)/C(C#N)=C/c2ccco2)n(-c2ccccc2)n1 | 8.7* | -4.1 | -14.3 | -1.8 | 9.7 | 3.6
Cc1cc(NS(=O)(=O)c2ccc(NC(=O)c3cnc4scc(C)n4c3=O)cc2)nc(C)n1 | 6.8* | -6.3 | 4.3 | -0.2 | 8.0 | 4.3
CNc1nc(N)c([N+](=O)[O-])c(Nc2cccc(OC)c2)n1 | x | x | -2.1 | x | x | x
O=C1COc2ccc(C(=O)COC(=O)c3nc(Cl)ccc3Cl)cc2N1 | 1.3 | -4.5 | -0.5 | 0.8 | -0.5 | x
O=C(NCCCN1CCOCC1)c1cc2c(=O)[nH]c3ccccc3c2s1 | 5.3* | -2.6 | 1.1 | -0.4 | 5.5 | 4.0
Cc1ccc(S(=O)(=O)N2CCN(C(=O)c3cccn3C)CC2)cc1 | x | x | 2.0 | x | 2.6 | x
CC[C@H](C(=O)Nc1ccccc1N1CCCC1)c1ccccc1 | x | x | 7.3 | x | 1.7 | x
CC(C)Oc1ccc(/C=N/NC(N)=S)cc1 | 4.8* | -3.5 | 17.5 | -1.5 | -0.4 | 2.3
C=CCOCCN(C)C1=NS(=O)(=O)c2cc([N+](=O)[O-])ccc21 | 13.8* | 1.1 | 0.2 | -1.7 | 3.5 | 7.2*
CCCOC(=O)/C(=C\C=C\c1ccccc1)NC(=O)c1ccccc1 | 1.9 | -15.7 | -10.8 | -0.1 | 0.2 | x
CC[n+]1c(/C=C(\C)OC)sc2ccccc21 | 5.8* | -11.9 | 7.7 | 0.2 | 0.8 | 5.0*
CCOC(=O)C1=NN(c2ccc(OC)cc2)C2C(=O)N(c3ccccc3OC)C(=O)C12 (centres undefined) | -0.4 | -3.6 | -0.6 | -0.6 | 3.2 | x
O=C(Nc1ccc(F)cc1)/C(=C1/CCCCCN1)[N+](=O)[O-] | 6.4* | 2.7 | 2.7 | -0.2 | -1.2 | 3.3
Cc1ccccc1CNC(=O)C1C2C=CC3(CN(Cc4ccccc4)C(=O)C13)O2 (centres undefined) | x | x | 9.3 | x | -1.4 | x
Cc1sc(-n2c(C)cc(/C=N/n3cnnc3)c2C)c(C#N)c1C | x | -2.6 | x | x | x | x
CN(C)c1ccc(C=c2c3ccccc3n3c2c2ccccc2[n+]3C)cc1 | 2.2 | -4.2 | -30.5 | -31.5 | 18.1 | x
Cc1cccc(N(C)S(=O)(=O)c2nnc(NC(=O)c3ccco3)s2)c1 | 2.9 | -5.3 | -3.0 | -1.6 | 13.0 | x
COc1ccc(/C=N\N=C2/SC(CC(=O)O)C(=O)N2c2ccc(O)cc2)cc1OC (centres undefined) | 5.9* | -5.9 | 1.2 | 1.9 | 6.7 | 4.9*
CCOC(=O)/C(=C/C=C/c1ccccc1)NC(=O)c1ccccc1 | 5.6* | -5.5 | -2.0 | -3.4 | 1.4 | 2.0
CCNC(=O)N(C)[C@H]1C[C@H]2c3[nH]c4c(-c5cccc(C)c5)cccc4c3CCN2C[C@H]1[C@H](C)O | x | x | 5.5 | x | 6.0 | x
O=C(Cc1ccc2cccnc2c1)c1ccc(O)cc1O | 5.0* | -15.9 | -54.4 | 0.9 | 2.2 | 3.9
COc1cc(/C=N/NC(=S)NCCN2CCOCC2)ccc1O | 7.4* | -4.9 | 13.5 | -2.9 | -4.6 | 5.2*
SMILES | MsrA inh | MsrA act | sPLA2-III inh | PG9 binder | rCAG RNA binder | MsrA inh confirm
Cc1[nH]c2ccccc2c1C(=O)C(=O)NCCCn1ccnc1 | 4.9* | -8.0 | 4.1 | 0.4 | -3.0 | 1.3
CS(=O)(=O)N1CCN(c2ccc([N+](=O)[O-])c(NCc3cccnc3)c2)CC1 | 5.6* | -8.5 | 2.3 | -0.9 | 1.0 | 4.1
CCCCN(C)C(=O)CSc1nnc(-c2cccnc2)n1C1CCCCC1 | x | x | 1.8 | x | 0.4 | x
Cc1noc(NS(=O)(=O)c2ccc(NC(=O)c3cnc4scc(C)n4c3=O)cc2)c1C | 5.8* | -3.0 | 0.6 | -0.7 | 10.2 | 6.2*
C[n+]1ccccc1/C=C/c1ccc(C#N)cc1 | 6.5* | -1.8 | 11.0 | 0.5 | 4.1 | 5.6*
CCc1ccc(OCC(=O)c2c(O)c3ccccc3oc2=O)cc1 | 0.2 | -10.3 | -3.6 | 1.8 | 12.7 | x
CCCCn1c(-c2csc3c2CCCC3)n[nH]c1=S | 1.1 | x | 18.9 | -4.4 | 3.0 | x
O=C(/C=C/c1cccs1)Nc1nccs1 | 6.4* | -6.2 | 4.5 | -0.1 | -5.1 | 7.2*
CNc1ccccc1/C(O)=C(\C#N)C(=O)NCc1cccc2ccccc12 | x | x | 5.5 | x | 11.6 | x
COc1cccc(CNC(=O)[C@@H]2CCCN2C(=O)[C@@H]2CCCN2)c1 | 0.5 | -4.3 | 0.0 | -1.5 | -0.2 | x
COc1cc(/C=C2/NC(=O)NC2=O)cc(Br)c1OCc1cccc(C(=O)O)c1 | 5.9* | 3.6 | -9.9 | -4.5 | 15.5 | 2.6
CNc1cncc(-c2cccc(NS(C)(=O)=O)c2)n1 | 5.8* | -2.2 | 1.5 | 1.2 | 1.2 | 4.4
CC1=Nc2ccccc2/C1=C/c1c(C)[nH]c2ccccc12 | x | 3.8 | x | x | x | x
CC(=O)c1ccc(N2CCN(C(=O)c3ccc4c(c3)OCO4)CC2)cc1 | 4.8* | -7.6 | -0.6 | -1.1 | -7.8 | 4.0
CCC(=O)OCCCN1C(=O)CCC12CCC(C)CC2 (centres undefined) | x | x | 5.5 | x | 3.0 | x
CCN(C(=O)c1cccc2c1-c1ccccc1C2=O)c1ccccc1 | x | x | 1.8 | x | 6.7 | x
CN(C)/C=C1\N=C(c2ccccc2)OC1=O | 8.9* | -11.0 | 5.2 | -0.4 | -3.4 | 6.0*
CCc1ccc(CCNC(=O)OC2CC3CC2[C@H]2CCCCN2C3)cc1 (some centres undefined) | x | x | 10.5 | x | 3.5 | x
O=C(CCn1c(=O)oc2ccccc21)NCc1ccc2c(c1)OCO2 | 0.5 | -3.0 | -1.3 | -0.8 | 1.6 | x
CCCCN1C(=O)N2Cc3ccc(C)cc3C2CS1(=O)=O (centres undefined) | x | x | 2.7 | x | 3.0 | x
NC(=O)N/N=C/c1ccc(-c2ccc(S(=O)(=O)Nc3ncccn3)cc2)o1 | 5.7* | -1.5 | 3.0 | -3.2 | -6.1 | 6.4*
Cc1nnc(N/N=C\c2ccc(-c3cccc(C(=O)O)c3)o2)n1N | 5.0* | 2.8 | -4.2 | -13.3 | 0.6 | 6.0*
CCc1ccc(/C=C2\SC(N3CCCC3)=NC2=O)cc1 | 4.8* | -4.8 | -5.8 | -1.9 | -2.4 | 3.3
C[C@H]1[C@@H](NC(=O)Cc2ccsc2)CC[C@@]23CCCN2C(=O)CCC[C@@H]13 | x | x | 0.8 | x | x | x
COc1ccccc1C(=O)NC(=S)Nc1ccc(NC(=O)c2ccco2)cc1 | 99.0* | -1.5 | 5.2 | 2.1 | 4.2 | 0.7
O=C(O)c1cccc(Cn2c(Cl)c(/C=N/NC(=O)c3ccccc3O)sc2=O)c1 | 5.0* | -14.9 | -3.6 | -1.0 | 14.2 | 4.2
COc1ccc(NC(=S)c2ccccc2)cc1 | -0.5 | -1.2 | 3.5 | -1.6 | 1.4 | x
COc1ccc(CNc2ncnc3cc(Cl)ccc23)cc1OC | -1.1 | -3.5 | -5.9 | -0.9 | -0.7 | x
